IDE exosite inh: displaces the probe from the exo-site of human IDE; z-score at 20 µM; purified IDE, FL-6b probe fluorescence polarization; stronger effect = lower value; P14735; 17,000 compounds, 6.3% hits;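 active means z-score of -3 or lower, meaning strong loss of probe binding signal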;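 further: His-tagged human IDE residues 42-1019 made in E. coli with 30 nM FL-6b probe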
Target sequence (P14735 42-1019 limits assumed): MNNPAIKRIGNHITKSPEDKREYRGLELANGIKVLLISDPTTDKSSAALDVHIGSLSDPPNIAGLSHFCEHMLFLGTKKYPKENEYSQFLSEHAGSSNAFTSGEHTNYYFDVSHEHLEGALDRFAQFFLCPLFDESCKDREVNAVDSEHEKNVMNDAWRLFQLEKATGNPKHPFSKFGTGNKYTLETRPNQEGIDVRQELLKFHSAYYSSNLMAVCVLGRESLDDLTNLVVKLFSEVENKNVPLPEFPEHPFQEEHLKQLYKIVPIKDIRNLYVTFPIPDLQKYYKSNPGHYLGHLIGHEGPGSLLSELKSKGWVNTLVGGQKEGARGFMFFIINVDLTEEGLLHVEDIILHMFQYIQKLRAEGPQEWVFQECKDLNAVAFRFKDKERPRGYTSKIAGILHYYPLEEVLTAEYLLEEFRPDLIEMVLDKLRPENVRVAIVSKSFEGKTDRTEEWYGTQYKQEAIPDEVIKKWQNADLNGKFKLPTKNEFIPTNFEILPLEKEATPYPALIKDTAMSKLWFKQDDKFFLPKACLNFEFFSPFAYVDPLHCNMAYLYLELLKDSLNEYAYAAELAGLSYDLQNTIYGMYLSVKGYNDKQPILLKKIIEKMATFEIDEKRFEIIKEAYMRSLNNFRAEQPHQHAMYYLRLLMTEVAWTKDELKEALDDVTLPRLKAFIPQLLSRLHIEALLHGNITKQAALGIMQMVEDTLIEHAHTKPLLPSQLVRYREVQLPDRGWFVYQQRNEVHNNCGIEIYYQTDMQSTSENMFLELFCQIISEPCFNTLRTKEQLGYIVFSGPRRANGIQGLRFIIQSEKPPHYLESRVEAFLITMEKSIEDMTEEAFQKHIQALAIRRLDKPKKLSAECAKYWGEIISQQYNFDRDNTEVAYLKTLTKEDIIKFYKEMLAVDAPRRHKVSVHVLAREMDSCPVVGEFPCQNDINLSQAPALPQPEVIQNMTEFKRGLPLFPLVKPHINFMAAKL
* marks the source's active call; other numbers are inactive results; ! = a repeat was not active. This excerpt belongs to a sample that is enriched for hits.

SMILES	IDE exosite inh
CCC(=O)N1[C@H](CNC(C)=O)[C@H](c2ccc(-c3ccc(F)cc3)cc2)[C@@H]1CO	0.7
O=C(c1ccc(F)cc1)N1CCCCN2[C@@H](CO)[C@@H](c3ccc(C#CC4(O)CCCC4)cc3)[C@@H]2C1	1.8
COc1ccc(C#Cc2ccc([C@H]3[C@@H](CO)N4CCCCN(C)C[C@H]34)cc2)cc1	2
CCCC#Cc1ccc([C@@H]2[C@@H](C#N)N(C(=O)C3CCC3)[C@@H]2CO)cc1	2.2
COc1ccccc1-c1ccc(C2[C@@H]3CN(C(=O)c4cccnc4)C[C@H]2N3)cc1 (stereo partly drawn)	-14*!
Cn1cnc(S(=O)(=O)N2CCCCN3[C@H](C2)[C@H](c2ccc(-c4ccc(F)cc4)cc2)[C@@H]3CO)c1	2.9
CCCC#Cc1ccc([C@H]2[C@@H](CO)N3CCCCN(Cc4cccnc4)C[C@@H]23)cc1	0.87
Cc1cccc(-c2ccc([C@@H]3[C@H](CO)N4C(=O)CN(C(=O)c5ccccc5)C[C@@H]34)cc2)c1	-4.6*
Cc1cccc(-c2ccc([C@H]3[C@H](CO)N4CCCCN(S(=O)(=O)c5ccccc5C)C[C@@H]34)cc2)c1	1.3
O=C(C1CCOCC1)N1CC(=O)N2[C@@H](CO)[C@@H](c3ccc(-c4ccccc4F)cc3)[C@@H]2C1	-2.4
CCCC#Cc1ccc([C@@H]2[C@@H](CO)N3C(=O)CN(C(=O)c4cccnc4)C[C@@H]23)cc1	0.43
COc1ccc(-c2ccc([C@@H]3[C@H]4CN(C(=O)C5CC5)CC(=O)N4[C@H]3CO)cc2)cc1	-2.4
O=C(c1cnccn1)N1CC(=O)N2[C@H](C1)[C@@H](c1ccc(C#CCc3ccccc3)cc1)[C@@H]2CO	-2.9
O=C(c1ccncc1)N1CC(=O)N2[C@H](CO)[C@@H](c3ccc(-c4ccccc4F)cc3)[C@H]2C1	0.35
O=C(c1ccc(F)cc1)N1CC(=O)N2[C@H](CO)[C@H](c3ccc(C#CC4CCCCC4)cc3)[C@H]2C1	3.5
CCS(=O)(=O)N1CCCCN2[C@H](CO)[C@H](c3ccc(-c4ccc(C(=O)N(C)C)cc4)cc3)[C@H]2C1	0.47
CCS(=O)(=O)N1CC(=O)N2[C@H](CO)[C@@H](c3ccc(-c4ccccc4)cc3)[C@H]2C1	3.3
CC(C)CC#Cc1ccc([C@@H]2[C@H](CO)N3CCCCN(C(=O)c4ccc5c(c4)OCO5)C[C@@H]23)cc1	2.1
COc1ccc(C[C@@H]2CCn3cc(nn3)COCCCNC2=O)cc1	0.88
O=S(=O)(c1ccccc1)N1CCCCN2[C@H](CO)[C@H](c3ccc(C#Cc4ccccn4)cc3)[C@H]2C1	-3.2*
N#C[C@@H]1[C@@H](c2ccc(-c3ccncc3)cc2)[C@@H](CO)N1C(=O)Cc1ccccc1	2
Cc1cccc(S(=O)(=O)N2CCCCN3[C@H](CO)[C@H](c4ccc(-c5cccnc5)cc4)[C@@H]3C2)c1	4.4
CCS(=O)(=O)Nc1ccc2c(c1)C(=O)N(C)[C@@H]1CC[C@@H](CC(=O)NCc3ccccc3F)O[C@H]1CO2	-0.65
C[C@@H](O)C#Cc1ccc([C@H]2[C@@H](CO)N3CCCCN(C(=O)c4cccc(F)c4)C[C@@H]23)cc1	2.9
O=C(c1ccccc1F)N1CC(=O)N2[C@H](C1)[C@@H](c1ccc(C#Cc3ccccc3)cc1)[C@@H]2CO	-1.6
SMILES	IDE exosite inh
CCCC(=O)N1CC2(C1)CN(S(=O)(=O)c1ccc(C)cc1)[C@H](CO)c1[nH]c3cc(OC)ccc3c12	0.71
N#C[C@H]1[C@H](c2ccc(C3=CCCC3)cc2)[C@H](CO)N1C(=O)C1CC1	0.53
O=C(NC1CCCC1)N1CC(=O)N2[C@H](CO)[C@H](c3ccc(-c4ccc(F)cc4)cc3)[C@@H]2C1	3.7
COCC(=O)N1CC2(CCN(C(=O)c3cccnc3)CC2)c2c([nH]c3cc(OC)ccc23)[C@H]1CO	-0.52
CC(C)C#Cc1ccc([C@H]2[C@@H](CO)N3C(=O)CN(C(=O)c4ccccn4)C[C@H]23)cc1	0.18
COc1ccc2c3c(n(C)c2c1)[C@@H](CO)N(C(=O)C1CCOCC1)CC31CN(C)C1	-0.84
COc1ccc(C#Cc2ccc([C@H]3[C@H](CO)N4CCCCN(C(=O)c5ccncc5)C[C@@H]34)cc2)cc1	2.1
COc1ccccc1NC(=O)N1CC(=O)N2[C@H](C1)[C@H](c1ccc(C#Cc3ccc(F)cc3)cc1)[C@@H]2CO	2.7
O=S(=O)(c1ccc(F)cc1)N1CCCCN2[C@H](CO)[C@H](c3ccc(C#CC4CC4)cc3)[C@H]2C1	1
COc1ccc(-c2ccc([C@@H]3[C@H](CO)N4C(=O)CN(C(=O)c5cccnc5)C[C@@H]34)cc2)cc1	-1.5
O=C(c1ccncc1)N1CC(=O)N2[C@H](CO)[C@@H](c3ccc(-c4ccccc4F)cc3)[C@@H]2C1	-1.9
CCCC#Cc1ccc([C@H]2[C@@H](CO)N3C(=O)CN(C(=O)CN4CCOCC4)C[C@H]23)cc1	2.3
O=C1C[C@H](c2ccccc2)C(=O)N[C@H](c2ccccc2)C/C=C\C[C@H](c2ccccc2)N1	2.3
COc1ccccc1C#Cc1ccc([C@H]2[C@@H](CO)N3CCCCN(S(C)(=O)=O)C[C@H]23)cc1	-9.9*
COCC(=O)NC[C@H]1N[C@H](CO)[C@@H]1c1ccc(-c2ccccc2F)cc1	-3.1*
CN(C)CC(=O)N[C@@H]1CC[C@@H](CCNC(=O)C2CCC2)O[C@H]1CO	0.68
O=C(Nc1cc(F)ccc1F)N1CCCCN2[C@H](C1)[C@@H](c1ccc(-c3ccccc3)cc1)[C@@H]2CO	4.8
COc1ccc2c3c([nH]c2c1)[C@H](CO)N(Cc1ccccc1)CC31CN(C(=O)c2ccccn2)C1	-1.8
Cc1ccccc1-c1ccc([C@H]2[C@@H](CO)N3CCCCN(C(=O)Nc4cccc(F)c4)C[C@@H]23)cc1	-4.4*
C/C=C/c1ccc([C@H]2[C@@H](CO)N(CC3CC3)[C@@H]2CN(C(C)=O)C(C)C)cc1	0.63
C/C=C/c1ccc([C@H]2[C@@H](CO)N(C(C)=O)[C@@H]2CN(CCC)C(C)=O)cc1	1.9
CC(=O)N(C)C[C@@H]1[C@H](c2ccc(-c3cccc(C#N)c3)cc2)[C@H](CO)N1C(C)=O	0.66
Cc1noc(C)c1S(=O)(=O)N(C)C[C@H]1Oc2c(NC(=O)c3ccc(-c4nccs4)cc3)cccc2C(=O)N([C@H](C)CO)C[C@H]1C	-1.8
O=C(Cc1ccccn1)N1CC2(C1)[C@@H](c1ccccc1)[C@@H](CO)N2C(=O)c1ccncc1	-3.3*
O=C1[C@H](Cc2ccc(C(F)(F)F)cc2)CCn2nncc2COC[C@H]2CCCCN12	2.4
SMILES	IDE exosite inh
O=C(Nc1ccc(F)cc1)N1CCCCN2[C@@H](CO)[C@@H](c3ccc(C#Cc4ccccn4)cc3)[C@@H]2C1	2.9
COc1ccc([C@@H]2C/C=C\C[C@@H](c3ccc4c(c3)OCO4)NC(=O)[C@H](c3ccccc3)CC(=O)N2)c(OC)c1	2
COc1cccc(-c2ccc([C@H]3[C@H](CO)N4C(=O)CN(C(=O)C5CC5)C[C@@H]34)cc2)c1	-7.5*
CN1CCN(C(=O)C[C@H]2CC[C@H]3[C@@H](COc4ccc(NC(=O)c5cccs5)cc4C(=O)N3C)O2)CC1	-0.8
OC[C@H]1[C@@H](c2ccc(-c3cccc(F)c3)cc2)[C@@H]2CN(CCC(F)(F)F)CCCCN12	1.3
Cc1cccc(-c2ccc([C@@H]3[C@H]4CN(C(=O)c5ccc6c(c5)OCO6)CCCCN4[C@H]3CO)cc2)c1	1.5
COc1ccc2c3c(n(C)c2c1)[C@@H](CO)N(Cc1nccs1)CC31CCN(CC2CCCC2)CC1	1.4
COc1ccc2c3c([nH]c2c1)[C@@H](CO)N(Cc1ccccc1F)CC31CCN(C(=O)C2CC2)CC1	-3.6*

Screens: PubChem, Broad Institute
